Among the data in PubChem BioAssay (NCI) are growth values, retold here.

Some test systems named below: DU-145 prostate; K-562 leukemia; MALME-3M melanoma; MDA-MB-231 breast; RXF 393 renal; SF-268 CNS; SF-295 CNS; SF-539 CNS; UACC-257 melanoma; M14 melanoma.
Holding throughout (assay): NCI-60 one-dose screen, 48 h (100 = growth as untreated, 0 = no growth, -100 = all killed)
What all share (settings): 10 µM unless noted

About 83,000 compounds went through this panel and 20% of them were active in at least one assay; those are over-represented in the sample as a whole.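 Negative percent growth values reflect cell death: -40 means 40% of the cells present at the start died, and -100 means all died.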 Unmarked numbers belong to inactive results. Calls of active or inactive are those of the source. How the source made its calls: active means growth percent below 10; inactive means the rest.

For the molecule `Cc1ccc(-c2nc3nc(-c4ccc(Cl)cc4)nc(N4CCCNCC4)c3o2)cc1`, the growth in the assay with DU-145 prostate was -21.9% (active); in the assay with K-562 leukemia, -56.7% (active); with MALME-3M melanoma, 91.8%; with MDA-MB-231 breast, -75.7% (active); in the assay on RXF 393 renal it was 80.2%; with SF-268 CNS, 97%. Besides, the growth is 85.3% in the assay with SF-295 CNS, -96.1% (active) in the assay on SF-539 CNS, 103% in the assay on UACC-257 melanoma and -75.9% (active) in the assay on M14 melanoma.
Turning to `COc1ccc(-c2cc(-c3cc(OC)c(OC)c(OC)c3)c(C#N)c(=O)n2CCCCC(=O)O)cc1`, the growth in the assay with DU-145 prostate was 98.2%; with K-562 leukemia it was 88%; in the assay with MALME-3M melanoma, 114%; in the assay with MDA-MB-231 breast, 81.6%; in the assay on RXF 393 renal, 99.2%; with SF-268 CNS, 86.9%. Further, the growth in the assay with SF-295 CNS was 95%; in the assay on SF-539 CNS, 94.4%; in the assay on UACC-257 melanoma, 103%; in the assay on M14 melanoma it was 98%.
`CCOC(=O)c1ccc(Nc2ncnc3c2cnn3-c2cccc(F)c2)cc1`: the growth in the assay on DU-145 prostate is 106%; with K-562 leukemia, 96.7%; with MALME-3M melanoma it was 103%; with MDA-MB-231 breast, 93.3%; with RXF 393 renal, 105%; in the assay with SF-268 CNS, 94.2%. The growth in the assay on SF-295 CNS was 100%; in the assay with SF-539 CNS it was 98.5%; in the assay with UACC-257 melanoma it was 99.6%; in the assay on M14 melanoma it was 99.1%.
For `CC1(C)C(N)=Nc2cc(OCCCCN3Cc4ccccc4C3)c(OCC3CC3)cc21`, the growth with DU-145 prostate was 88.8%; with K-562 leukemia, 97.3%; in the assay on MALME-3M melanoma it was 2.01% (active); in the assay on MDA-MB-231 breast, 59.2%; with RXF 393 renal, 65.8%; in the assay on SF-268 CNS, 74.7%. The growth in the assay on SF-295 CNS is 84.8%; in the assay with SF-539 CNS, 80.8%; in the assay on UACC-257 melanoma, 1.07% (active); in the assay on M14 melanoma, -53.1% (active).
For `Cc1ccc(C(=O)c2ccc(CC(=O)N=Nc3c(O)[nH]c4ccc(OC(F)(F)F)cc34)n2C)cc1`, the growth is 102% with DU-145 prostate; 92.5% in the assay with K-562 leukemia; 126% in the assay on MALME-3M melanoma; 92.4% in the assay with MDA-MB-231 breast; 104% in the assay with RXF 393 renal; 93.2% in the assay with SF-268 CNS. Moreover, the growth was 101% in the assay with SF-295 CNS, 102% in the assay on SF-539 CNS, 102% with UACC-257 melanoma and 97.6% in the assay on M14 melanoma.
For the molecule `O=C1/C(=C/c2cn(-c3ccccc3)nc2-c2ccccc2)SC(=S)N1c1ccccc1`, the growth with DU-145 prostate is 102%; in the assay with K-562 leukemia it was 104%; with MALME-3M melanoma, 94.5%; in the assay on MDA-MB-231 breast, 89.1%; with RXF 393 renal, 107%; in the assay on SF-268 CNS, 99.1%. Besides, the growth in the assay on SF-295 CNS is 97.5%; with SF-539 CNS, 94.5%; in the assay on UACC-257 melanoma, 107%; with M14 melanoma, 97.2%.
Regarding `COc1ccc(C/C(C)=C(\c2ccc(O)cc2)c2ccc(OCCCN(C)C)cc2)cc1`, the growth was 101% in the assay on DU-145 prostate; 70.4% in the assay on K-562 leukemia; 97.1% in the assay on MALME-3M melanoma; 106% in the assay on MDA-MB-231 breast; 89.5% with RXF 393 renal; 88.1% with SF-268 CNS. The growth in the assay with SF-295 CNS was 104%; with SF-539 CNS, 107%; in the assay with UACC-257 melanoma it was 92.4%; in the assay with M14 melanoma, 99.4%.
Turning to `COc1ccc(-c2ccc(-c3ccc(C(=N)N)cn3)o2)cc1Cl`, the growth in the assay with DU-145 prostate is 46.5%; in the assay on K-562 leukemia, -40.3% (active); in the assay with MALME-3M melanoma it was 5.7% (active); with MDA-MB-231 breast, 4.25% (active); in the assay with RXF 393 renal it was 56.6%; with SF-268 CNS, 46.5%. The growth in the assay on SF-295 CNS was 73.6%; with SF-539 CNS it was 33%; in the assay on UACC-257 melanoma it was 77.1%; in the assay on M14 melanoma, 31.8%.
For the molecule `COc1cccc(C2C(C#N)=C(N)Oc3cc(OCCCCCC[P+](c4ccccc4)(c4ccccc4)c4ccccc4)ccc32)c1` (stereo not given), the growth was 1.62% (active) with DU-145 prostate; -21.2% (active) in the assay with K-562 leukemia; -73.3% (active) in the assay with MALME-3M melanoma; -54.1% (active) with MDA-MB-231 breast; -63.8% (active) with RXF 393 renal; -38.5% (active) with SF-268 CNS. The growth in the assay on SF-295 CNS was -41.4% (active); in the assay on SF-539 CNS, -58.1% (active); in the assay on UACC-257 melanoma it was -21.5% (active); in the assay with M14 melanoma, -49.7% (active).
Take `CC(Sc1ccccc1)C(=O)O` (stereo not given): the growth is 107% with DU-145 prostate; 152% in the assay with K-562 leukemia; 67.5% with MALME-3M melanoma; 93.2% in the assay on MDA-MB-231 breast; 94.2% in the assay on RXF 393 renal; 105% in the assay with SF-268 CNS. For the same molecule, the growth in the assay on SF-295 CNS was 91.8%; with SF-539 CNS, 103%; with UACC-257 melanoma it was 103%; with M14 melanoma, 95.2%.
In the case of `N#Cc1c(N)nnn1Cc1cc(=O)oc2ccc(O)cc12`, the growth in the assay on DU-145 prostate was 108%; with K-562 leukemia, 96.1%; with MALME-3M melanoma it was 108%; in the assay on MDA-MB-231 breast, 112%; in the assay on RXF 393 renal, 98.8%; in the assay with SF-268 CNS it was 103%. For the same molecule, the growth in the assay with SF-295 CNS was 102%; in the assay on SF-539 CNS, 104%; in the assay on UACC-257 melanoma it was 101%; in the assay with M14 melanoma, 105%.
`COc1cc(Cl)cc(-c2nn(C(=O)NS(=O)(=O)c3ccc(Cl)cc3)cc2-c2ccncc2)c1`: the growth with DU-145 prostate is 83.8%; in the assay with K-562 leukemia, 82.2%; in the assay with MALME-3M melanoma, 78.1%; with MDA-MB-231 breast, 56.8%; in the assay on RXF 393 renal, 71.2%; in the assay with SF-268 CNS, 67.5%. Also, the growth is 90.6% in the assay on SF-295 CNS, 39.6% in the assay with SF-539 CNS, 113% in the assay on UACC-257 melanoma and 72.7% with M14 melanoma.
